High-throughput results deposited in PubChem BioAssay by several laboratories.
Shown are actives, neighbours in structure and some others; about 4.1% of the full set was active somewhere.
Mtb UGM inh: inhibitors of M. tuberculosis UDP-galactopyranose mutase | inhibition, % at 10 µM | purified UGM, fluorescence polarization probe displacement | P9WIQ1 | hit rate 0.06% among 320,000; in the data active means inhibition above about 10%, passing the limit was not always enough
RecA splice inh: inhibitors of M. tuberculosis RecA intein splicing; P9WHJ3; cell-free RecA intein splicing, fluorescence; inhibition, % (no concentration beside the values); hit rate 0.75% among 290,000; AID 2221; in the data active means inhibition above about 30%;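 further: 0% = vehicle wells and 100% = reference inhibitor control wells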
Rv3671c inh: inhibitors of M. tuberculosis serine protease Rv3671c. P9WHR9. inhibition, % at 5.96 µM. hit rate 0.048% among 320,000. AID 2606; in the data active means inhibition above about 38%;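 further: extracellular domain of Rv3671c used as enzyme; 0% = enzyme with DMSO and 100% = no enzyme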
Target sequence (P9WHR9 whole entry, looked up, the tested form may be a part): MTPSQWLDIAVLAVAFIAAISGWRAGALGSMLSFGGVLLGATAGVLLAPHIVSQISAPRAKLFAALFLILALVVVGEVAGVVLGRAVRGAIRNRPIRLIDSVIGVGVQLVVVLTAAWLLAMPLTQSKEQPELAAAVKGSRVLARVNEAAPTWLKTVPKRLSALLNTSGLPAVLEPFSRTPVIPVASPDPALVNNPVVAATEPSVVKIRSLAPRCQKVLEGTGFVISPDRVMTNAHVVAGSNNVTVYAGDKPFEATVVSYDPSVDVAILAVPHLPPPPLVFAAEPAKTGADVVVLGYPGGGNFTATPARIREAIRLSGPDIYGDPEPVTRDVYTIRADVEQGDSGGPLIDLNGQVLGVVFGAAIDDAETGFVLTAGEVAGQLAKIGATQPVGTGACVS
GDH-TPI inh: GDH-TPI coupled enzyme inhibition counter-screen; GDH-TPI coupled enzyme counterscreen, NADH absorbance; inhibition, % at 4.8 µM; hit rate 1.2% among 360,000; AID 588335; in the data active means inhibition above about 30%;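 further: 0% = DMSO wells and 100% = wells lacking the enzyme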
Mtb FBA inh: inhibits M. tuberculosis FBA enzyme | P9WQA3 | purified M. tuberculosis FBA, fluorescence read-out | inhibition, % at 1 µM | hit rate 2.3% among 360,000; in the data active means inhibition above about 27%;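 further: 0% = vehicle and 100% = reference inhibitor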
BH1578 lux ind: quorum light induction in luxS cqsA deficient V. cholerae; AID 588436; V. cholerae BH1578 lux reporter, luminescence, 6 h; hit rate 0.16% among 350,000; activation, % at 18.7 µM; in the data active means activation mostly above about 9.7%, no sharp cut-off
* = called active by the depositor; i = inactive; · = no result given; + = active, no number.

SMILES	Mtb UGM inh	RecA splice inh	Rv3671c inh	GDH-TPI inh	Mtb FBA inh	BH1578 lux ind
CCOC(=O)c1sc2nc(N3CCOCC3)c3c(c2c1N)CCC3	-2.0	-0.4	-9.0	30.3	124.9*	0.3
CC(C)CS(=O)(=O)C1=NSC2=NC(=O)/C(=C\c3ccc(OC(=O)c4ccco4)cc3)C(=N)N21	-1.5	41.0*	-5.2	15.7	2.5	-2.6
Cc1ccc2cccc(S(=O)(=O)N3CCCc4ccccc43)c2n1	-2.5	3.3	-3.7	-8.5	-1.3	-1.2
CCOc1ccc(-c2cc(C(=O)O)c3ccccc3n2)cc1	1.2	-0.3	2.3	27.3	+	i
COC(=O)Cn1c(O)c(N=NC(=O)CNC(=O)c2ccncc2)c2ccccc21	-2.3	1.9	-8.3	37.8*	0.7	-0.2
O=C(Cn1c(=O)oc2ccccc21)N1CCCCC1	-2.1	2.2	2.7	10.4	3.5	-6.2
COc1ccccc1-c1nc(C#N)c(N2CCCCCC2)o1	-0.8	6.6	-6.5	15.1	+	-0.3
O=C(COC(=O)c1ccccc1Cl)NCc1cccs1	·	·	·	-8.0	3.3	i
O=C(NCc1ccccn1)c1ccc(=O)oc1	-0.2	-1.4	0.5	37.8*	7.5	-0.3
CC1=NOC(=O)/C1=C/c1ccc(N(C)C)cc1	-2.1	0.2	-4.7	·	·	·
N#C/C(=C\c1ccncc1)c1nc2ccccc2o1	-0.5	28.2	1.8	6.1	10.3	-0.9
O=C(CSc1nnc(CNC(=O)c2cccs2)o1)NC1CCCCC1	1.9	0.1	-3.7	12.0	-2.1	15.4*
COc1ccc(-c2cc(=O)[nH]c(=O)[nH]2)cc1	-2.4	5.4	-1.7	17.5	-3.5	·
CCCCN(CCCNC(=O)C1CCCN(S(=O)(=O)CCC)C1)Cc1ccccc1 (centres undefined)	1.5	-0.7	3.2	-2.9	-0.6	-1.0
CCCS(=O)(=O)N1CCCC(C(=O)NCCCN(Cc2ccccc2)C(C)C)C1 (centres undefined)	-0.6	-1.3	-6.6	0.0	-2.6	i
COc1ccc(C/C(N)=N/OC(=O)c2cccs2)cc1	1.9	-0.7	0.6	-4.1	-1.9	i
COc1ccc(C2C=C(c3ccccc3)Nc3ncnn32)cc1 (centres undefined)	1.4	-61.6	8.1	13.6	117.5*	-0.9
CCC12CN3CC(CC)(CN(C1)C3c1cccnc1)C2=O (centres undefined)	0.7	-3.1	6.0	-10.4	2.6	16.7*
Cn1c(=O)c2c(nc(N/N=C/c3cccnc3)n2Cc2ccccc2)n(C)c1=O	0.4	-2.0	-0.8	31.0*	0.8	-0.9
COc1cc(C(=O)N/N=C/c2cn(Cc3cccc(F)c3)c3ccccc23)ccc1O	1.2	-0.1	·	35.2*	3.7	i
C=CCC[C@@H](Cc1ccc(F)cc1)C(=O)OC[C@H](C)NC(=O)[C@H](CC=C)CC(=O)N(CCO)Cc1ccccc1	1.8	·	1.7	3.6	133.5*	i
Nc1ccc2oc(-c3cccc4ccccc34)nc2c1	2.4	-2.8	2.8	12.9	5.8	-16.7
COc1ccc2nc(C)cc(N3CCC(C(N)=O)CC3)c2c1	-1.3	1.2	12.1	14.5	2.8	-0.6
CN(N)C(=S)NCc1ccccc1	3.4	-1.4	-2.7	-3.4	+	1.9
CCC(=O)N(C)CCc1cc2c(c(OC)c1/C=N/Nc1ccc(C(=O)O)cc1)OCO2	2.8	-1.8	-5.8	50.6*	-2.4	-0.4
SMILES	Mtb UGM inh	RecA splice inh	Rv3671c inh	GDH-TPI inh	Mtb FBA inh	BH1578 lux ind
CCc1ccc(/C=C2/SC(N3CCOCC3)=NC2=O)cc1	-1.6	-1.0	7.1	47.1*	-2.8	i
CC(C)(O)[C@H]1Cc2cc3ccc(=O)oc3cc2O1	3.9	1.1	-14.1	24.5	+	i
O=C(COC(=O)C1CC1)Nc1ccc(Oc2ccccc2)cc1	1.2	2.0	3.6	2.3	-0.2	-0.2
COc1ccc2oc(C(=O)OC(C)C(=O)Nc3ccc(N4CCOCC4)cc3)c(C)c2c1 (centres undefined)	0.5	·	-10.2	12.6	6.1	-0.6
COc1cccc(NC(=O)c2c([N+](=O)[O-])cnn2C)c1	-4.3	-0.1	3.6	10.6	0.5	i
CCCN(CC(=O)Nc1ccccc1C)C(=O)c1sc2ccccc2c1Cl	2.8	·	4.3	0.4	-2.6	-1.5
Cc1c(CCC(=O)NCCCN2CCCC2=O)c(=O)oc2c(C)c(O)ccc12	0.8	-45.1	-1.4	14.7	+	-0.4
O=C(c1ccccc1)c1c[nH]c(C(=O)C(Cl)(Cl)Cl)c1	-2.4	46.2*	-6.9	0.9	-0.6	0.1
COc1ccc(/C=N/Nc2cn[nH]c(=O)c2Cl)cc1	0.9	-1.0	-15.9	35.8*	1.3	-0.2
COc1cc(-c2noc(CCC(=O)NC3CCCCC3)n2)cc(OC)c1OC	0.1	7.4	-4.2	0.8	2.1	i
